Experimental data as given in PubChem BioAssay (NCATS).
“And” between values parts separate entries of the source, which are not always exact repeats. Identical values can stand only once. Results filed as inconclusive are left out. A structure can be active in one record and inactive in another. The source made the active and inactive calls. The call rests on the fitted dose curve; in most records, active means well fitted inhibition curve with a large enough effect; inconclusive means small, poorly fitted or top-dose-only effect; inactive means flat fitted curve, though single readings scatter.

What was measured:
CRL-7250 = normal cell line; assay: Cytotoxic Profiling of Annotated Libraries Using Quantitative High-Throughput Screening (AID 1296008); settings: Five cell lines viability, CellTiter-Glo ATP luminescence, 48-72 h; max response: hits give low values; further: potency means the concentration at half of the fitted maximal effect; on max response: on the % scale 0 is the no-effect control and ±100 the full control effect
Method in brief: (§1)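 Cytotoxicity was measured as CellTiter-Glo ATP luminescence, read after 10 min at room temperature. Compound treatment of the cells lasted 48 or 72 hr at 37 degrees Celsius in a qHTS format.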

HEK293 = assay: as above; settings: Five cell lines viability, CellTiter-Glo ATP luminescence, 48-72 h; max response: hits give low values
Method in brief: as §1

HaCat = assay: as above; settings: Five cell lines viability, CellTiter-Glo ATP luminescence, 48-72 h; max response: hits give low values
Method in brief: as §1

KB-3-1 = assay: as above; settings: Five cell lines viability, CellTiter-Glo ATP luminescence, 48-72 h; max response: hits give low values
Method in brief: as §1

NIH3T3 = assay: as above; settings: Five cell lines viability, CellTiter-Glo ATP luminescence, 48-72 h; max response: hits give low values
Method in brief: as §1

SC27B = assay: qHTS profiling for inhibitors of Plasmodium falciparum proliferation (AID 504749);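 further: 0% = DMSO vehicle and full inhibition = artemisinin control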; settings: P. falciparum in erythrocytes, SYBR Green DNA, 72 h; series mostly up to 28.7 µM
Method in brief: (§2)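 In a 72 h erythrocytic culture (37 C, humidified, 5% CO2) at 2.5% hematocrit and 0.3% starting parasitemia, compounds were tested; SYBR Green I in detergent lysis buffer stained parasite DNA overnight.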

TAB109 = assay: as above; settings: P. falciparum in erythrocytes, SYBR Green DNA, 72 h; series mostly up to 28.7 µM
Method in brief: as §2

TAB113 = assay: as above; settings: P. falciparum in erythrocytes, SYBR Green DNA, 72 h; series mostly up to 28.7 µM
Method in brief: as §2

TAB165 = assay: as above; settings: P. falciparum in erythrocytes, SYBR Green DNA, 72 h; series mostly up to 28.7 µM
Method in brief: as §2

W2 = assay: as above; settings: P. falciparum in erythrocytes, SYBR Green DNA, 72 h; series mostly up to 28.7 µM
Method in brief: as §2
Further: nearly all actives have a fitted effect of over 60% in size.

COc1ncc(-c2ccc3nccc(-c4ccnnc4)c3c2)cc1NS(=O)(=O)c1ccc(F)cc1F
inactive: max response (CRL-7250) -92.9% | max response (HEK293) -126% | max response (HaCat) -157%
active: Potency (HEK293) 0.0206 µM | Potency (HaCat) 0.0065 µM | Potency (KB-3-1) 590 nM and 103 nM | Potency (NIH3T3) 3.7 nM

O=C(CCN1CCN(C(=O)OCc2cc(Cl)cc(Cl)c2)CC1)c1ccc2[nH]c(=O)oc2c1
active: Potency (HEK293) 9.2 µM
inactive: max response (CRL-7250) -14.6% | outcome (CRL-7250) | max response (HEK293) -21.4% | max response (HaCat) -8.98% and -29.3% | max response (KB-3-1) -3.38% and 0.622% | max response (NIH3T3) 1.12% and -60.6%

CCCNC(=O)NS(=O)(=O)c1ccc(Cl)cc1
inactive: Potency (SC27B) | outcome (TAB109) | Potency (TAB113) | Potency (TAB165) | Potency (W2) | max response (CRL-7250) -0.307% | outcome (CRL-7250) | max response (HEK293) -0.916% | outcome (HEK293) | max response (HaCat) -1.01% | outcome (HaCat) | max response (KB-3-1) -1.87% and 8.57% | outcome (NIH3T3)

CCOC(=O)C1=C(N)Oc2ccc(Br)cc2C1C(C#N)C(=O)OCC (stereo not given)
inactive: max response (CRL-7250) 2.39% and -0.818% and 2% | max response (HEK293) -11.5% and -3.28% | outcome (HEK293) | max response (HaCat) -16.4% | outcome (HaCat) | max response (KB-3-1) -1.43% | outcome (KB-3-1) | max response (NIH3T3) 0.0498% and 4.88% | outcome (NIH3T3)

CC(C)C(C)C=CC(C)C1CCC2C3=CC=C4CC(O)CCC4(C)C3CCC21C (stereo not given)
inactive: max response (CRL-7250) -1.32% | max response (HEK293) 4.56% | max response (HaCat) -0.819% | max response (KB-3-1) 1.29% | max response (NIH3T3) -6.24%

O=C1c2ccccc2-[n+]2ccc3c([nH]c4ccccc43)c21
active: Potency (CRL-7250) 4.69 µM | Potency (HEK293) 2.64 µM | Potency (HaCat) 1.32 µM | Potency (KB-3-1) 2.96 µM

CC(=O)Oc1cc2c(s1)CCN(C(C(=O)C1CC1)c1ccccc1F)C2 (stereo not given)
inactive: max response (CRL-7250) 4.12% | max response (HaCat) 0.622% | max response (KB-3-1) -10.7%
active: Potency (HEK293) 2.96 µM | Potency (KB-3-1) 4.69 µM

COc1cccc(-c2cc(=O)c3ccccc3o2)c1N
inactive: max response (CRL-7250) -6.48% | max response (HEK293) -10.3% | max response (HaCat) -7.74% | max response (KB-3-1) -0.147% | outcome (NIH3T3)

CC(=O)O[C@]1(C(C)=O)CC[C@@H]2[C@@H]3C[C@H](C)C4=CC(=O)CC[C@]4(C)[C@H]3CC[C@@]21C
inactive: max response (CRL-7250) 2.81% | outcome (HEK293) | outcome (HaCat) | outcome (KB-3-1) | max response (NIH3T3) -6.3%

CC(C)n1nc(-c2ccc3oc(N)nc3c2)c2c(N)ncnc21
active: Potency (CRL-7250) 1 nM and 58 nM | Potency (HEK293) 1.7 nM and 82 nM | Potency (HaCat) 3.26 µM | Potency (KB-3-1) 7.4 nM and 116 nM | Potency (NIH3T3) 5.3 nM and 259 nM

O=c1ccn([C@@H]2O[C@H](CO)[C@H](O)[C@H]2O)c(=O)[nH]1
inactive: max response (CRL-7250) -5.18% | outcome (HEK293) | outcome (HaCat) | outcome (KB-3-1) | max response (NIH3T3) -5.13%

O=c1cc(CN2CCOCC2)occ1OCCCCCSc1ccnc2cc(C(F)(F)F)ccc12
inactive: max response (HaCat) -9.94% | max response (KB-3-1) -24.2% | max response (NIH3T3) 0.796%
active: Potency (CRL-7250) 11.8 µM and 9.2 µM | Potency (HEK293) 8.33 µM and 4.11 µM

O=C(O)c1ccc(-c2c[nH]c3ncc(-c4ccccc4)cc23)cc1C1CCCC1
inactive: max response (CRL-7250) -5.06% | outcome (HEK293) | outcome (HaCat) | outcome (KB-3-1)

COc1cc(Nc2ncc(F)c(Nc3ccc4c(n3)NC(=O)C(C)(C)O4)n2)cc(OC)c1OC
active: Potency (CRL-7250) 2.31 µM | Potency (HEK293) 8.33 µM | Potency (NIH3T3) 8200 nM
inactive: max response (HaCat) -23.4% | max response (KB-3-1) 2.88%

Nc1ncnc2ccccc12
inactive: outcome (CRL-7250) | outcome (HEK293) | max response (HaCat) -14.1% | outcome (KB-3-1) | max response (NIH3T3) -0.365%

Cc1ccc(Nc2cc(-c3cccc(N4C(=O)c5ccccc5C4=O)c3)ncn2)cc1NS(C)(=O)=O
inactive: outcome (CRL-7250) | max response (HEK293) -21.5% | outcome (HaCat) | max response (KB-3-1) 6.32% | outcome (KB-3-1) | max response (NIH3T3) -7.13% | outcome (NIH3T3)

CCCCCCCCCCCC1=C(O)C(=O)C=C(O)C1=O
inactive: outcome (CRL-7250) | outcome (HEK293) | outcome (HaCat) | outcome (KB-3-1) | max response (NIH3T3) -3.68%

CC(C)(C)NC(=O)Nc1cccc(Nc2ncc(F)c(NC(C)(C)CO)n2)c1
inactive: max response (CRL-7250) -1.2% and -11%
active: Potency (HEK293) 11.8 µM | Potency (HaCat) 10.5 µM and 16.4 µM | Potency (KB-3-1) 18.7 µM and 20.6 µM
